Laboratory results from PubChem BioAssay AID1159580 (chemical genetic matrix, 2015).
The whole screen tested about 5,500 compounds, of which about 2,000 (36%) were called active. About 18% were inconclusive and are not listed. No stated cut-off is given here; in the data, active means normalized growth mostly below about 0.91 (no sharp cut-off); inconclusive means no clear call, values can overlap the other calls; inactive means mostly above about 0.92. The list shows a part of the results.

Test: chemical genetic growth profiling, strain panel (AID 1159580);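 further: tested at 20 µM; growth read once vehicle control cultures reached saturation at 30 °C; 1 = growth at the plate median or of vehicle wells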
Settings: S. cerevisiae deletion strains, growth OD

Measured: normalized growth

Nc1ccc(N=Nc2ccc(S(N)(=O)=O)cc2)c2ccccc12
inactive: locus YAL013W, strain DEP1, stronger effect = lower value 0.999 | locus YBR229C, strain ROT2, stronger effect = lower value 1 | locus YCL061C, strain MRC1, stronger effect = lower value 0.998 | locus YDL101C, strain DUN1, stronger effect = lower value 0.98 | locus YDR150W, strain NUM1, stronger effect = lower value 0.906 | locus YEL061C, strain CIN8, stronger effect = lower value 0.989 | locus YGR078C, strain PAC10, stronger effect = lower value 1 | locus YGR229C, strain SMI1, stronger effect = lower value 1 | locus YHR030C, strain SLT2, stronger effect = lower value 1.04 | locus YHR087W, strain rtc3, stronger effect = lower value 0.995 | locus YJL187C, strain SWE1, stronger effect = lower value 1.01 | locus YJR043C, strain POL32, stronger effect = lower value 1 | locus YJR075W, strain HOC1, stronger effect = lower value 1.02 | locus YLR039C, strain RIC1, stronger effect = lower value 0.983 | locus YLR058C, strain SHM2 (second series), stronger effect = lower value 1.01 | locus YLR085C, strain ARP6, stronger effect = lower value 1.03 | locus YLR262C, strain YPT6, stronger effect = lower value 1 | locus YML094W, strain GIM5, stronger effect = lower value 0.986 | locus YMR219W, strain ESC1, stronger effect = lower value 0.994 | locus YMR263W, strain SAP30, stronger effect = lower value 0.916 | locus YNL153C, strain GIM3, stronger effect = lower value 1 | locus YNL298W, strain CLA4 (second series), stronger effect = lower value 0.982 | locus YNL322C, strain KRE1, stronger effect = lower value 0.997 | locus YNR030W, strain Alg12, stronger effect = lower value 1.01 | locus YPL055C, strain LGE1, stronger effect = lower value 0.893 | locus YPL241C, strain CIN2, stronger effect = lower value 1 | locus YPR135W, strain CTF4, stronger effect = lower value 1.06
